Data reported in PubChem BioAssay AID1159580 (chemical genetic matrix, 2015).
Screen size: about 5,500 compounds; about 2,000 (36%) were called active. Not shown: some 18% with an inconclusive outcome. No stated cut-off is given here; in the data, active means normalized growth mostly below about 0.91 (no sharp cut-off); inconclusive means no clear call, values can overlap the other calls; inactive means mostly above about 0.92. This is one part of the list.

Test: chemical genetic growth profiling, strain panel (AID 1159580);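 further: tested at 20 µM; growth read once vehicle control cultures reached saturation at 30 °C; 1 = growth at the plate median or of vehicle wells; lower values mean less growth of the strain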
Conditions: growth OD

Measured: normalized growth

O=C(OC1Cc2c(O)cc(O)cc2OC1c1cc(O)c(O)c(O)c1-c1c(C2Oc3cc(O)cc(O)c3CC2OC(=O)c2cc(O)c(O)c(O)c2)cc(O)c(O)c1O)c1cc(O)c(O)c(O)c1 (stereo not given)
inactive: S. cerevisiae deletion strains, locus YJL187C, strain SWE1 (second series), active compounds read low 1.01 | S. cerevisiae deletion strains, locus YJR043C, strain POL32, active compounds read low 1.06 | S. cerevisiae deletion strains, locus YKL009W, strain mrt4, active compounds read low 0.953 | S. cerevisiae deletion strains, locus YKL068W, active compounds read low 1 | S. cerevisiae deletion strains, locus YKL085W, strain MDH1 (second series), active compounds read low 0.991 | S. cerevisiae deletion strains, locus YKL085W, strain MDH1, active compounds read low 0.991 | S. cerevisiae deletion strains, locus YKL160W, strain elf1, active compounds read low 1 | S. cerevisiae deletion strains, locus YKL190W, strain CNB1, active compounds read low 1 | S. cerevisiae deletion strains, locus YKR001C, strain vps1, active compounds read low 0.961 | S. cerevisiae deletion strains, locus YKR026C, strain gcn3, active compounds read low 1.02 | S. cerevisiae deletion strains, locus YKR091W, strain srl3, active compounds read low 1.02 | S. cerevisiae deletion strains, locus YLL001W, strain dnm1, active compounds read low 1.02 | S. cerevisiae deletion strains, locus YLL026W, active compounds read low 1.02 | S. cerevisiae deletion strains, locus YLL041C, strain sdh2, active compounds read low 1 | S. cerevisiae deletion strains, locus YLR027C, strain aat2, active compounds read low 1.01 | S. cerevisiae deletion strains, locus YLR039C, strain RIC1, active compounds read low 1.04 | S. cerevisiae deletion strains, locus YLR058C, strain SHM2, active compounds read low 1.01 | S. cerevisiae deletion strains, locus YLR102C, strain apc9, active compounds read low 0.988 | S. cerevisiae deletion strains, locus YLR221C, strain rsa3, active compounds read low 0.995 | S. cerevisiae deletion strains, locus YLR258W, strain gsy2, active compounds read low 0.993 | S. cerevisiae deletion strains, locus YLR262C, strain YPT6, active compounds read low 0.99 | S. cerevisiae deletion strains, locus YLR268W, strain sec22, active compounds read low 0.993 | S. cerevisiae deletion strains, locus YLR320W, strain mms22, active compounds read low 0.981 | S. cerevisiae deletion strains, locus YLR330W, strain CHS5, active compounds read low 0.993 | S. cerevisiae deletion strains, locus YLR342W, strain FKS1 (second series), active compounds read low 1.1 | S. cerevisiae deletion strains, locus YLR342W, strain FKS1, active compounds read low 0.98 | S. cerevisiae deletion strains, locus YLR370C, strain arc18, active compounds read low 1.01 | S. cerevisiae deletion strains, locus YLR371W, strain rom2, active compounds read low 0.979 | S. cerevisiae deletion strains, locus YLR384C, strain iki3, active compounds read low 1 | S. cerevisiae deletion strains, locus YLR418C, strain cdc73, active compounds read low 0.931 | S. cerevisiae deletion strains, locus YML016C, strain PPZ1, active compounds read low 1.03 | S. cerevisiae deletion strains, locus YML032C, strain rad52, active compounds read low 0.99 | S. cerevisiae deletion strains, locus YML120C, strain ndi1, active compounds read low 1 | S. cerevisiae deletion strains, locus YML124C, strain tub3, active compounds read low 0.992 | S. cerevisiae deletion strains, locus YMR078C, strain ctf18, active compounds read low 0.981 | S. cerevisiae deletion strains, locus YMR125W, strain sto1, active compounds read low 1.04 | S. cerevisiae deletion strains, locus YMR129W, active compounds read low 1.02 | S. cerevisiae deletion strains, locus YMR205C, strain PFK2, active compounds read low 0.974 | S. cerevisiae deletion strains, locus YMR223W, strain ubp8, active compounds read low 0.995 | S. cerevisiae deletion strains, locus YMR307W, strain GAS1, active compounds read low 1.08 | S. cerevisiae deletion strains, locus YNL067W, strain RPL9B, active compounds read low 0.984 | S. cerevisiae deletion strains, locus YNL071W, strain lat1, active compounds read low 1.02 | S. cerevisiae deletion strains, locus YNL153C, strain GIM3, active compounds read low 1 | S. cerevisiae deletion strains, locus YNL233W, strain BNI4, active compounds read low 0.964 | S. cerevisiae deletion strains, locus YNL248C, strain rpa49, active compounds read low 1.01 | S. cerevisiae deletion strains, locus YNL250W, strain rad50, active compounds read low 0.968 | S. cerevisiae deletion strains, locus YNL271C, strain bni1, active compounds read low 0.964 | S. cerevisiae deletion strains, locus YNL298W, strain CLA4, active compounds read low 0.979 | S. cerevisiae deletion strains, locus YNL307C, strain MCK1, active compounds read low 0.979 | S. cerevisiae deletion strains, locus YNL322C, strain KRE1 (second series), active compounds read low 1.05 | S. cerevisiae deletion strains, locus YNL322C, strain KRE1, active compounds read low 0.998 | S. cerevisiae deletion strains, locus YNR049C, strain mso1, active compounds read low 1.02 | S. cerevisiae deletion strains, locus YNR052C, strain pop2, active compounds read low 0.969 | S. cerevisiae deletion strains, locus YOL006C, strain TOP1, active compounds read low 0.885 | S. cerevisiae deletion strains, locus YOL012C, strain htz1 1.2 | S. cerevisiae deletion strains, locus YOL147C, strain pex11, active compounds read low 0.987 | S. cerevisiae deletion strains, locus YOR001W, strain rrp6, active compounds read low 0.997 | S. cerevisiae deletion strains, locus YOR061W, strain CKA2, active compounds read low 1.03 | S. cerevisiae deletion strains, locus YOR069W, strain VPS5, active compounds read low 1.02 | S. cerevisiae deletion strains, locus YOR070C, strain gyp1, active compounds read low 0.975 | S. cerevisiae deletion strains, locus YOR080W, strain dia2, active compounds read low 1.02 | S. cerevisiae deletion strains, locus YOR083W, strain WHI5, active compounds read low 0.976 | S. cerevisiae deletion strains, locus YOR136W, strain idh2, active compounds read low 0.972 | S. cerevisiae deletion strains, locus YOR144C, strain elg1, active compounds read low 0.999 | S. cerevisiae deletion strains, locus YOR184W, strain ser1, active compounds read low 0.982 | S. cerevisiae deletion strains, locus YOR265W, strain rbl2, active compounds read low 0.984 | S. cerevisiae deletion strains, locus YOR270C, strain vph1, active compounds read low 0.835 | S. cerevisiae deletion strains, locus YOR290C, strain snf2, active compounds read low 0.985 | S. cerevisiae deletion strains, locus YOR316C, strain cot1, active compounds read low 1 | S. cerevisiae deletion strains, locus YPL078C, strain atp4, active compounds read low 1.01 | S. cerevisiae deletion strains, locus YPL106C, strain sse1, active compounds read low 0.893 | S. cerevisiae deletion strains, locus YPL240C, strain hsp82, active compounds read low 1.02 | S. cerevisiae deletion strains, locus YPR119W, strain clb2, active compounds read low 0.999 | S. cerevisiae deletion strains, locus YPR141C, strain kar3, active compounds read low 0.964 | S. cerevisiae deletion strains, locus YPR163C, strain tif3, active compounds read low 0.987 | S. cerevisiae deletion strains, locus YPR167C, strain met16, active compounds read low 0.986 | S. cerevisiae deletion strains, strain wtn01, active compounds read low 0.994 | S. cerevisiae strains, strain wild type, active compounds read low 1.01
active: S. cerevisiae deletion strains, locus YLR262C, strain YPT6 (second series), active compounds read low 0.766 | S. cerevisiae deletion strains, locus YLR357W, strain rsc2, active compounds read low 0.807 | S. cerevisiae deletion strains, locus YMR058W, strain fet3, active compounds read low 0.338 | S. cerevisiae deletion strains, locus YMR231W, strain pep5, active compounds read low 0.762 | S. cerevisiae deletion strains, locus YNL209W, strain ssb2, active compounds read low 0.735 | S. cerevisiae deletion strains, locus YOR106W, strain vam3, active compounds read low 0.648 | S. cerevisiae deletion strains, locus YPL051W, strain arl3, active compounds read low 0.82
